An excerpt weighted towards active compounds, which were near 11% of everything screened.
3T3 cytotox: NIH 3T3 cell cytotoxicity | 94,000 tested, 4.3% active | NIH 3T3 viability, CellTiter-Glo ATP luminescence, 48-72 h | Potency, µM (highest dose often 96.7 µM), most hits filed as inhibitors | AID 1345082; further: nearly all actives have a fitted effect of over 55% in size
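Cells were seeded at 400 per well, treated with pin-transferred compound, and kept 48 or 72 hr at 37 °C before CellTiter-Glo addition and luminescence imaging of cellular ATP.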
HEK293 tox: kills HEK 293 cells; 94,000 tested, 6.6% active; Potency, µM (titrated, usually from 115 µM), usual class: inhibitors; HEK 293 viability, ATP luminescence (CellTiter-Glo), 48-72 h; AID 1345083; further: nearly all actives have a fitted effect of over 60% in size
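ATP-coupled CellTiter-Glo luminescence served as viability read-out, recorded 10 min after reagent addition at room temperature. HEK 293 cells, 250 cells/well, had been incubated with pintool-transferred compound for 48 or 72 hr at 37 degree Celsius.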
Luciferase inh: blocks purified firefly luciferase enzyme activity | P08659 | purified P. pyralis luciferase, luminescence, biochemical | Potency, µM (doses to about 115 µM), usual class: inhibitors | 76,000 tested, 2.5% active | AID 1347043; further: nearly all actives have a fitted effect of over 65% in size
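FLuc 10nM, D-luciferin 10uM, ATP 10uM, Mg acetate 10mM, Tris acetate pH 7.5, Tween/BSA; cpd qHTS; enzyme added last; CCD luminescence.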
NPR1 antag: human Npr1 receptor antagonism; P16066; HEK293 hNpr1 GloSensor cGMP, ANP-stimulated luminescence; Potency, µM (highest dose often 46.3 µM), usual class: inhibitors; 76,000 tested, 1.6% active; calls by dose curve; further: nearly all actives have a fitted effect of over 60% in size
Target sequence (P16066 whole entry, looked up): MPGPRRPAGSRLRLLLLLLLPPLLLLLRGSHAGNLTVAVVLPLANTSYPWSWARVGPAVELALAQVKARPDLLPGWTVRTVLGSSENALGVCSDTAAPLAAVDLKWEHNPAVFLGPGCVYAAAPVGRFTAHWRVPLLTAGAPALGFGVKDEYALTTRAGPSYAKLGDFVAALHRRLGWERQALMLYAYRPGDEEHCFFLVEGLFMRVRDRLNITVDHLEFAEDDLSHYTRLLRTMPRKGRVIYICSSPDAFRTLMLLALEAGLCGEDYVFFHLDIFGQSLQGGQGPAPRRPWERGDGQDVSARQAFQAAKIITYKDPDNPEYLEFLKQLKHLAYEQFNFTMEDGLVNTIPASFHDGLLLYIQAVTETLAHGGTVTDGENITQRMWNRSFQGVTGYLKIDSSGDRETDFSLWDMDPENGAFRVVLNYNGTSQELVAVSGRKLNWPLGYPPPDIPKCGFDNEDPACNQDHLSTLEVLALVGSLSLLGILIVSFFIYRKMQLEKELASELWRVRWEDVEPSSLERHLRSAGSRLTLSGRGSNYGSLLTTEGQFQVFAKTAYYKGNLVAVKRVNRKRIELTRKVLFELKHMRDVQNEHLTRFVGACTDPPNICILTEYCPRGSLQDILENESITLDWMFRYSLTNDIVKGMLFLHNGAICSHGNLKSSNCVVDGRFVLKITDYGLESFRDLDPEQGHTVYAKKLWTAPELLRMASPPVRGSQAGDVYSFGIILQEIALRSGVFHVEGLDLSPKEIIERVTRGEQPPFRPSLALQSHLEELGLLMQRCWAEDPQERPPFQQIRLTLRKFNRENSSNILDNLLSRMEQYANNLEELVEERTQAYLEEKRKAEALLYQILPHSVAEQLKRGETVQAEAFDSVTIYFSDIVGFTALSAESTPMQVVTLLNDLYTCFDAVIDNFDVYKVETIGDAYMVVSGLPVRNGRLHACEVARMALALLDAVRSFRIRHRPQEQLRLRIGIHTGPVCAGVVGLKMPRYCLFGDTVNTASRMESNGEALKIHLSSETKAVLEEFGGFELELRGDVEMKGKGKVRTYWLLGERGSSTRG
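Compound pre-incubated 30 min at room temperature on GloSensor-loaded HEK293 cells stably carrying hNpr1 and the pGS-40F cGMP biosensor. Stimulation uses hNppA at 0.1 nM final; luminescence is taken at baseline and 20 min post-agonist.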
Large screens that a line does not name were inactive; ! = a repeat was not active. Unless noted, the call rests on the fitted dose curve; in most records, active means well fitted curve in the direction sought with a large enough effect; inconclusive means small, poorly fitted or top-dose-only effect, or another doubt; inactive means no such curve, though single readings can be large; an effect the other way counts as inactive or inconclusive.

Cc1ccc(-c2cc3c(=O)n(CCNC(=O)c4ccc(Cl)cc4)ccn3n2)c(C)c1	3T3 cytotox inconclusive, HEK293 tox 40µM
Cc1ccc(CN2CCc3nc(C4CC4)nc(-c4ccc(O)cc4)c3CC2)cc1	3T3 cytotox inconclusive, HEK293 tox inconclusive
O=C(CN1C(=O)NC2(CCCCC2)C1=O)NCc1cccc(Br)c1	HEK293 tox inconclusive
Cc1cccc(N(C)C(=O)Cn2c(=O)n(-c3ccccc3)c(=O)c3c2cc(C)n3C)c1	none
COc1ccccc1-c1cc(C(=O)NCc2c(C)cc(C)[nH]c2=O)c2c(c1)ncn2C	3T3 cytotox 40µM, HEK293 tox inconclusive
O[C@@H]1C[C@@H](c2nc(-c3ccc(C(F)(F)F)cc3)no2)N(Cc2cccc(OC(F)(F)F)c2)C1	3T3 cytotox inconclusive, HEK293 tox 79µM, Luciferase inh 35µM
COc1ccccc1-c1[nH]nc2ncc(C(=O)N3CCNC(=O)C3)nc12	3T3 cytotox inconclusive
Fc1ccc2nc(CO[C@H]3CN(Cc4ccc5ccccc5n4)C[C@H]3F)[nH]c2c1	3T3 cytotox inconclusive, HEK293 tox 89.1µM, Luciferase inh inconclusive, NPR1 antag inconclusive
COc1ccc2[nH]c(C[C@@H]3C[C@@H](C(C)C)[C@H](CNC(=O)C4CCC4)C=C3C)nc2n1	3T3 cytotox 63µM, HEK293 tox 45µM, NPR1 antag inconclusive
COc1ccc(-c2nc3c(c(=O)[nH]2)CCN(C(=O)c2ccc(OC)cc2OC)C3)cc1	3T3 cytotox inconclusive, HEK293 tox inconclusive
COc1ccccc1CC(=O)N1CCCc2ncc(C(=O)N3CCCC[C@@H]3Cc3ccccc3)cc21	HEK293 tox inconclusive
COc1ccc(CN2CCOC(c3cccnc3)C2)cc1Cn1cccn1 (stereo not drawn)	HEK293 tox inconclusive
COCCNC(=O)c1ccc(OC2CCN(C/C=C/c3ccc(F)cc3)CC2)c(Cl)c1	3T3 cytotox inconclusive, HEK293 tox 45µM, NPR1 antag inconclusive
O=C(NCc1nnc2c(-c3nc(C4CC4)no3)cccn12)c1ccccc1Cl	none
O=C(Cc1ccc2c(c1)OCO2)N1CCOCC2(CN(Cc3cc(F)cc(F)c3)C2)C1	3T3 cytotox 35.5µM, HEK293 tox 56.2µM
O=C(NCc1ccccn1)c1cccc(OC2CCN(c3cnccn3)CC2)c1	3T3 cytotox inconclusive, HEK293 tox 45µM, NPR1 antag inconclusive
COc1ccc(F)cc1-c1ccc(CN2CCCCC2C(=O)NC(C)CCc2ccccc2)cc1 (stereo not drawn)	3T3 cytotox inconclusive, HEK293 tox 25.1µM (no result: Luciferase inh, NPR1 antag)
CN1CC2(CCN(c3ccc(C#N)cn3)CC2)CC(c2ccccc2)C1=O (stereo not drawn)	3T3 cytotox inconclusive, HEK293 tox inconclusive
COc1ccc(-c2ccc3ncc(Nc4cc(F)ccc4OC)n3n2)cn1	HEK293 tox inconclusive
COc1cccc(-c2ccc(C(=O)N3CCC(NC(=O)NC4CCCC4)CC3)cc2)c1	none (no result: Luciferase inh, NPR1 antag)
COc1ccc(-c2ccc3nc(-c4cc5c(cc4Br)OCO5)oc3c2)c(OC)c1OC	none
COc1ccc(-c2cccc(C(=O)N3CCC(NC(=O)Nc4ccccc4)CC3)c2)nn1	none (no result: Luciferase inh, NPR1 antag)
COc1cccc(CN2CCNc3cnc(Nc4ccccc4)cc3C2)c1	3T3 cytotox inconclusive, HEK293 tox 89.1µM, NPR1 antag inconclusive
COc1ccc(-c2cnc3n[nH]c(-c4sccc4C)c3n2)cc1	3T3 cytotox inconclusive, HEK293 tox inconclusive
Cn1c(CN2CCN(c3ncccc3C#N)CC2)nnc1C1CC(N)C1 (stereo not drawn)	none
O=C(c1n[nH]c2ccccc12)N1CCC(N2C(=O)C(OCC3CC3)C23CCCCC3)CC1 (stereo not drawn)	3T3 cytotox inconclusive, HEK293 tox inconclusive
CC(C)c1noc([C@@H]2Cc3nc[nH]c3CN2C(=O)Nc2ccc(Cl)cc2)n1	3T3 cytotox 89.1µM, HEK293 tox 100µM
O=C(NC[C@H]1COCc2nc3cc(C(F)(F)F)ccc3n21)C1CC1	HEK293 tox inconclusive
Cc1nn(-c2ccccc2)c2c1C(C1CC1)N(CC1CN(C(=O)C3CC3)C1)C2=O (stereo not drawn)	3T3 cytotox 10µM, HEK293 tox inconclusive (no result: Luciferase inh, NPR1 antag)
COc1ccc(-c2cc(N3CCC(NC(=O)c4cc(OC)c(OC)c(OC)c4)C3)n[nH]2)cc1 (stereo not drawn)	HEK293 tox inconclusive
Cc1ccccc1N1CCN(C(=O)c2nnn3c2COC(c2ccc(Cl)cc2)C3)CC1 (stereo not drawn)	none
COc1ccccc1-n1cc(-c2ccnc(N3CC(n4cccn4)C3)n2)cn1	HEK293 tox inconclusive
Cc1ccc(NC(=O)N2CCC(CCNC(=O)c3cnccn3)CC2)cc1	none
COCC1CN(C2CCC2)CC12CCN(C(=O)c1ccccc1Cl)CC2 (stereo not drawn)	3T3 cytotox inconclusive, HEK293 tox 79µM
CC(C)(C)CC(=O)N[C@H]1C[C@H]2C(=O)Nc3ccc(-c4cccs4)cc3C(=O)N2C1	none
O=C(Nc1ccc(F)cc1)c1ccc(Cn2ccn3nc4c(c3c2=O)CCCC4)cc1	none
COc1ccccc1Nc1ncc2c(n1)CN(C(=O)Cc1cccc(F)c1)CCN2	3T3 cytotox inconclusive, HEK293 tox inconclusive
O=C(Nc1cccc2ccccc12)O[C@@H]1CO[C@H]2[C@@H]1OC[C@@H]2NS(=O)(=O)c1ccc2ccccc2c1	3T3 cytotox 79µM, HEK293 tox inconclusive
CCCN(C)c1nccnc1OC1CCN(C(=O)C2CCCCC2)C1 (stereo not drawn)	HEK293 tox inconclusive, Luciferase inh inconclusive
COc1ccccc1CN[C@H]1Cc2ccc(cc2)Nc2cc(ccc2OC)C[C@H](C(=O)NCc2ccccc2)N(C)C1=O	3T3 cytotox inconclusive, HEK293 tox 39.8µM
COc1cccc(CN2CCOC3(CCN(Cc4cccc(Cl)c4)CC3)C2=O)c1	3T3 cytotox inconclusive, HEK293 tox 79µM
c1ccc(CN2CCC[C@H]2c2nc(-c3ccnc(N4CCOCC4)c3)no2)cc1	3T3 cytotox inconclusive, HEK293 tox 89µM
O=C1CC2(CCN(C(=O)c3ccc(Cl)cc3)C2)Nc2ccccc2N1 (stereo not drawn)	none (no result: Luciferase inh, NPR1 antag)
Cn1ccc(NC(=O)c2ccc3c(c2)NC(C)(COc2ccccc2)CO3)n1 (stereo not drawn)	3T3 cytotox inconclusive, HEK293 tox 100µM, Luciferase inh inconclusive, NPR1 antag inconclusive
CS(=O)(=O)N1CCCN(C(=O)C2CCCCC2)CCNC(=O)CC1c1ccccc1 (stereo not drawn)	none
COc1ccc(F)cc1-c1ccc(CN2CCCCC2C(=O)NCc2ccccc2F)cc1 (stereo not drawn)	3T3 cytotox inconclusive, HEK293 tox 25.1µM (no result: Luciferase inh, NPR1 antag)
COc1cc(C)c(CN2CCCn3nc(C(=O)N4CCCC4)cc3C2)cc1C	3T3 cytotox 45µM, HEK293 tox 45µM
COc1ccccc1-c1cccc(C(=O)N2CCC[C@H]2C(=O)NCc2ccc(C(F)(F)F)cc2)c1	3T3 cytotox inconclusive, HEK293 tox 79.4µM (no result: Luciferase inh, NPR1 antag)
OCC1CN(C2CCC2)CC12CCN(Cc1ccsc1)CC2 (stereo not drawn)	3T3 cytotox inconclusive, HEK293 tox 89µM
CN(Cc1ccccc1)c1ccc2nnc(-c3ccccn3)n2n1	3T3 cytotox 45µM, HEK293 tox inconclusive
O[C@H]1CC[C@@H](Cc2cc(-c3ccccc3)on2)O[C@@H]1CNC1CCCCC1	3T3 cytotox inconclusive, HEK293 tox 100µM

Bioassay records as filed in PubChem.
